Assay outcomes as filed in PubChem BioAssay.
D3 antag = D3 dopamine receptor (human) antagonism; P35462; D3R cells, DiscoveRx beta-arrestin luminescence, antagonist mode; active compounds read low; max response, negative = inhibition, %; actives 2.5% (n = 360,000); AID 652054; in the data active = max response below about -50%; inconclusive = no clear call, values can overlap the other calls
Target sequence (P35462 whole entry, looked up): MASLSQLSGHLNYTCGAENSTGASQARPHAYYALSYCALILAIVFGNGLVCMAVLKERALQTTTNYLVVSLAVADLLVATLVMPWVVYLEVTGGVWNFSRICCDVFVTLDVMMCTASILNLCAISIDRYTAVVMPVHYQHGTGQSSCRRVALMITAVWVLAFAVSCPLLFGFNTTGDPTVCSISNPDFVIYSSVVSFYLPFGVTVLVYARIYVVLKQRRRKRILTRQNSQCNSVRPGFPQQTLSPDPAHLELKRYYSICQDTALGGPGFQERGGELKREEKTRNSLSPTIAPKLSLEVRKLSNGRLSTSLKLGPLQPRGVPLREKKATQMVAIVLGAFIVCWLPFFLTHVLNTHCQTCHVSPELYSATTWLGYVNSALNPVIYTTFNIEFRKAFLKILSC
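Cells plated overnight at 1500 cells/well, then exposed to library compounds with dopamine controls for 90 minutes at 37 degrees C. DiscoveRx reagent added for 30–60 minutes at room temperature; luminescence read, quantitative HTS format.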
D1 antag = human D1 dopamine receptor antagonism; HEK293 TREx D1 cells, calcium flux, dopamine EC80; active compounds read low; activity change, negative = inhibition, % at 10 µM; actives 3.2% (n = 360,000); AID 504652; in the data active = activity change below about -30%
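After overnight tetracycline induction at 30 C, force-coupled D1 HEK293 cells took up a no-wash calcium dye at room temperature. Compounds were added and monitored 180 s, and the response to EC80 dopamine was then recorded.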
D1 potentiator = human D1 dopamine receptor positive modulation; actives 0.036% (n = 360,000); HEK293 TREx D1 cells, calcium flux, dopamine EC20 potentiation; P21728; potentiation, % at 10 µM; in the data active = potentiation above about 30%
D3 ag = agonists of human D3 dopamine receptor; D3R DiscoveRx beta-arrestin cells, luminescence, 90 min; AID 652048; actives 0.58% (n = 410,000); P35462; max activation, %; in the data active = max activation above about 30%
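Cells at 1500/well, incubated overnight, then treated with pinned compounds (dopamine as control) for 90 min at 37 degrees C. DiscoveRx reagent added for 30 - 60 minutes at room temperature; luminescence read.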
D1 agonist = agonists of human D1 dopamine receptor; activation, % at 2 µM; actives 1% (n = 360,000); HEK293 T-REx D1 cells, calcium flux, agonist mode; P21728; AID 504660; in the data active = activation above about 30%
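Tetracycline-induced HEK293 TREx D1 cells, force-coupled to calcium signalling, were dye-loaded with a no-wash calcium kit. Compound was pin-added after a 10 s baseline. Fluorescence was read kinetically at 1 cycle/s for 180 s, with calcium rises flagged as agonism.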
Hits are given with their value; 0 = inactive; ? = inconclusive; - = no result given. Only some compounds are listed: those with a hit (about 6% of all), similar ones and a draw of the others.

SMILES	D3 antag	D1 antag	D1 potentiator	D3 ag	D1 agonist
COc1ccccc1Cn1c(CNS(=O)(=O)c2cccc([N+](=O)[O-])c2)nc2cccnc21	-	0	0	0	0
CC(=O)c1ccc(Nc2nc(NCCO)nc(OC(C(F)(F)F)C(F)(F)F)n2)cc1	0	0	0	0	0
COCCCNC(=O)CSc1nc2cc3c(cc2c(=O)n1CCCCCC(=O)NCCc1ccc(OC)c(OC)c1)OCO3	-	0	0	0	0
COc1cc(CN2CCCCCC2)cc(OC)c1OC	?	0	0	0	0
O=C(NC1CCCCC1)N1CCCCCC1	0	0	0	0	0
COc1ccc(C(=O)/C=C/c2cn(CC(O)CN3CCN(C)CC3)c3ccccc23)cc1OC (stereo unspecified)	0	0	0	0	0
O=C(Nc1ccccc1Cl)Nc1ccccc1Cl	0	0	0	0	0
COc1ccc(NS(=O)(=O)c2ccc(N3CCCCS3(=O)=O)cc2)cc1Cl	-	-30	0	0	0
O=[N+]([O-])c1ccc(Cl)c(-c2ccc(/C=N/n3cnnc3)o2)c1	0	-42	0	0	0
C=C(C)c1cccc(C(C)(C)NC(=O)N2CCN(CC)CC2)c1	0	0	0	0	0
O=S(=O)(NCc1ccc(Cl)cc1)c1ccc(N2CCCCS2(=O)=O)cc1	-	-35	0	0	0
Cc1cc(C)c2c(N)c3cccc(C)c3nc2n1	0	0	0	0	54
COc1ccc(C2=NC3(CCCCCC3)N(CC(=O)Nc3ccc(C)c(C)c3)C2=O)cc1	-	0	0	0	0
NC(=O)CCN1CCN(CCOC2Cc3cc(Cl)ccc3Sc3ccccc32)CC1 (stereo unspecified)	-85.8	0	0	0	0
CCCS(=O)(=O)c1nc(S(=O)(=O)c2ccc(C)cc2)c(NC)s1	-	0	0	0	0
O=C(c1ccc(CS(=O)c2ccccc2Cl)o1)N1CCN(c2cccc(Cl)c2)CC1 (stereo unspecified)	-	0	0	0	0
COc1ccccc1N=c1scc(-c2ccc3c(c2)NC(=O)CO3)n1CC1CCCO1 (stereo unspecified)	-75	0	0	0	0
Cc1ccc(Nc2ccc(NCc3ccccc3)nn2)cc1C	0	-43.6	0	0	0
CCN1/C(=C/C=C/c2oc3ccc(-c4ccccc4)cc3[n+]2CC)Oc2ccc(-c3ccccc3)cc21	0	-84	0	0	547
CC(=O)c1ccc(OC2OCCOC2Oc2ccc(C(C)=O)cc2)cc1 (stereo unspecified)	0	-39	0	0	0
CC(=O)Nc1cccc(OCC(O)Cn2c(C)nc3ccccc32)c1 (stereo unspecified)	0	-69.1	0	0	0
COc1ccccc1N1N=C(C(=O)c2ccccc2)C2C(=O)N(c3ccc(Br)cc3)C(=O)C21 (stereo unspecified)	0	0	0	0	46
COc1cc(C(=O)Nc2cc(C)c(O)c(-c3nc4ccccc4s3)c2)cc(OC)c1OC	-	0	0	0	0
COc1cccc(CNC(=O)CSc2n[nH]c(-c3ccccc3Cl)n2)c1	-	0	0	0	0
Cc1nnc(N2C(=O)C(O)=C(C(=O)c3ccco3)C2c2ccc(C(C)C)cc2)s1 (stereo unspecified)	0	0	0	0	51
SMILES	D3 antag	D1 antag	D1 potentiator	D3 ag	D1 agonist
Cc1ccc(Nc2nnc(-c3ccc(C)c(S(=O)(=O)N4CCOCC4)c3)c3ccccc23)c(C)c1	-	-45	0	0	0
O=C(NCc1ccccc1)C(c1ccccc1)N(Cc1ccc2c(c1)OCO2)C(=O)Cc1cccs1 (stereo unspecified)	0	0	0	0	34
O=S(=O)(c1ccc2c(c1)OCCO2)C1CCN(S(=O)(=O)c2c(F)cccc2F)CC1	-	0	0	-	0
COc1ccccc1C1CCN(Cc2ccccc2)CC1	-116.2	-46.1	0	0	0
O=C(Cc1ccccc1[N+](=O)[O-])OCC(=O)c1c[nH]c2ccccc12	0	-38	0	0	0
Cc1ccc(CN2CCC(CNC(=O)c3cc4ccc5cccnc5c4[nH]3)CC2)cc1	-	0	0	0	40
Cc1ccc(NC(=O)CSc2ccc(-c3ccccn3)nn2)c(C)c1	0	0	0	0	0
COc1ccc(Cl)cc1NC(=O)C(C)OC(=O)C1=NNC(=O)CC1 (stereo unspecified)	0	-66	0	0	0
CCc1cccc(NC(=O)Nc2csc3c2CCCC3)c1	-	-30	0	0	0
O=C(Nc1ccc(F)cc1)c1nc(S(=O)(=O)Cc2ccccc2)ncc1Cl	-110	-51	0	0	0
CO/N=C(/C(=O)N[C@@H]1C(=O)N2C(C(=O)O)=C(COC(N)=O)CS[C@H]12)c1ccco1	-	-	-	0	-
Nc1ncc(S(=O)(=O)NCc2ccc(Cl)cc2)cn1	-	0	0	0	0
CCCc1cc(=O)oc2c(CN3CCN(C)CC3)c(O)ccc12	0	0	0	32	0
O=C(Nc1cccc(-n2cnnn2)c1)c1ccc(C(F)(F)F)cc1	0	-32.2	0	0	0
O=C(NC1CCCC1)c1ccc2c(=O)n(Cc3ccccc3)c(SCc3ccc([N+](=O)[O-])cc3)nc2c1	-	0	0	0	0
CCc1cccc(NC(=O)CCn2c(=O)c3cccn3c3cccnc32)c1	-	0	0	0	0
COc1cc(OC)c2c(-c3ccccc3)cc(=O)oc2c1C(CC(=O)N1CCCC1)c1ccc2c(c1)OCO2 (stereo unspecified)	?	-35.8	0	0	0
CN1C[C@@H]2C(c3ccccc3)C3(c4cccnc4)CC2(C3)[C@H]1c1ccccc1 (stereo partly specified)	0	-38.6	0	0	0
COC(=O)[C@@H](NC(=O)Nc1ccc(OC(F)(F)F)cc1)C(C)C	0	-41.6	0	0	0
CC1=C(C(=O)N(C(C)C)C(C)C)CC(CC(=O)NCc2ccco2)C(=O)N1Cc1ccc(F)cc1 (stereo unspecified)	0	-	-	0	-
CC(=O)c1ccc(NC(=O)CSc2nnc3ccc(-c4ccc(Cl)cc4)nn23)cc1	-	-	0	0	0
CC(C)(C)c1ccccc1Nc1nc(C#N)nc(NC2CCCC2)n1	-	0	0	-	0
COc1ccc(C(=O)C2CCCN(Cc3ccc4nonc4c3)C2)cc1F (stereo unspecified)	0	0	0	0	0
COc1ccc(NC(=O)CN(c2cc(C)cc(C)c2)S(=O)(=O)c2c(C)noc2C)cc1Cl	-	0	0	0	0
CCC(=O)OCC(=O)[C@@]1(OC(=O)CC)[C@H](C)C[C@H]2[C@@H]3CCC4=CC(=O)C=C[C@]4(C)[C@@]3(F)[C@@H](O)C[C@@]21C	-	-	-	0	-
O=C1C(Cl)=C(N2CCN(c3ccccc3[N+](=O)[O-])CC2)C(=O)c2ccccc21	-60	0	0	0	0
O=c1[nH]c2ccc(NCc3ccc(-c4ccc(Cl)cc4)o3)cc2[nH]1	-	0	0	0	0
COCOCCn1cc(CN2CCS(=O)(=O)N(Cc3ccc(-c4ccc(F)nc4)cc3)C(C)C2=O)nn1 (stereo unspecified)	0	-	-	0	-
Cc1cccc(NC(=O)CC2SC(=NC3CCCCC3)NC2=O)c1 (stereo unspecified)	0	-33	0	0	0
